Data taken from the supplement of paper PMC10849652.
The full data set covers some 7,900 targets. This sample favours those with a hit. About 0.6% of all pairs of compound and target were hits.

Compound: CCCc1cc(C)[nH]c(=O)c1CNC(=O)c1cc(-c2ccnc(N3CCN(C)CC3)c2)cc2c1cnn2C(C)C
Experiment: log2 fold change, soluble protein after heating vs DMSO (PISA); higher = thermal stabilisation; K562 cells, 10 uM, 30 min; active = over 0.2 and 3.5 SD of the protein, either way, in both replicates (recomputed)
Outline: (§1)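 K562 cells at 2×10^6 cells/mL were exposed to 10 μM compound for 30 min, then aliquots were heated for 3 min across 48°C-58°C, pooled, and extracted in PBS containing 0.5% NP-40 at 4°C. The supernatant after 21,000xg for 90 min was taken as soluble protein and measured by TMTpro 16plex LC-MS/MS with channel sums equalised. Thermal stability is reported relative to control samples, with values from duplicates. Fold changes are given on a log2 scale.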

Chain of UniProt Q9Y5K5 (Q9Y5K5 whole entry, looked up): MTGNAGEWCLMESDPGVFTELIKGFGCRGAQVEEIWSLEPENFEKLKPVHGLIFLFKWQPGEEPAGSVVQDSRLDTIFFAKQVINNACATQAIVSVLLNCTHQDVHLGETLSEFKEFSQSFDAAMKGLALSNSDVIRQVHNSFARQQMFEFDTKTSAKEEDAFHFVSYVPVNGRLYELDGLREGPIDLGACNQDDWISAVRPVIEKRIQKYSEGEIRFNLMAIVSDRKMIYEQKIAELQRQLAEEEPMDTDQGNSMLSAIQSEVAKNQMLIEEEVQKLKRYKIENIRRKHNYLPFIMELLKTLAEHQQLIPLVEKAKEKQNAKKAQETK
Chain of UniProt Q9P253 (Q9P253 whole entry, looked up): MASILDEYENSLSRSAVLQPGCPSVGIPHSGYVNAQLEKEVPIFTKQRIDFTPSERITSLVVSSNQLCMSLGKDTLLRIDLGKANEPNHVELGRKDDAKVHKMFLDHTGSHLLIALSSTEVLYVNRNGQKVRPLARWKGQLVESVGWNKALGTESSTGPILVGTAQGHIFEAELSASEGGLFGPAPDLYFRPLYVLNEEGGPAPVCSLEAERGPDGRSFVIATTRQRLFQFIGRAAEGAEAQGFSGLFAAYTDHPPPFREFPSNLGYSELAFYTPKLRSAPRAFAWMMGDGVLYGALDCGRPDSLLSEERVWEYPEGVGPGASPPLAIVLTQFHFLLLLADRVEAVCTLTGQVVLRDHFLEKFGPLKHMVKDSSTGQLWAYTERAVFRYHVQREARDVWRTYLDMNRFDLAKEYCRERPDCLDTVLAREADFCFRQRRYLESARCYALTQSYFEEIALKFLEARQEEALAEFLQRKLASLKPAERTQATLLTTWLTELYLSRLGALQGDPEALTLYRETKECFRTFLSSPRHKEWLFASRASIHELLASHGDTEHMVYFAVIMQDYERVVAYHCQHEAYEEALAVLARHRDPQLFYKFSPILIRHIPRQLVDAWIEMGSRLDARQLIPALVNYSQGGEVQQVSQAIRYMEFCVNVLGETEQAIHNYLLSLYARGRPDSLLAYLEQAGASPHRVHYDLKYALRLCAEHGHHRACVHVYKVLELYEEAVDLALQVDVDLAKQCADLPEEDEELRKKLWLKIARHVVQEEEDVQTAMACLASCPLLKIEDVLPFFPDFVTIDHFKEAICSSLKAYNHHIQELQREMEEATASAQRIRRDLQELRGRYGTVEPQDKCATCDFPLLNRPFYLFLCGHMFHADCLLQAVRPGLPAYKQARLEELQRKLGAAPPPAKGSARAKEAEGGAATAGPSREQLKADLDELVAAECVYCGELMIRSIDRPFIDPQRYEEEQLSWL
Chain of UniProt Q16881 (Q16881 whole entry, looked up): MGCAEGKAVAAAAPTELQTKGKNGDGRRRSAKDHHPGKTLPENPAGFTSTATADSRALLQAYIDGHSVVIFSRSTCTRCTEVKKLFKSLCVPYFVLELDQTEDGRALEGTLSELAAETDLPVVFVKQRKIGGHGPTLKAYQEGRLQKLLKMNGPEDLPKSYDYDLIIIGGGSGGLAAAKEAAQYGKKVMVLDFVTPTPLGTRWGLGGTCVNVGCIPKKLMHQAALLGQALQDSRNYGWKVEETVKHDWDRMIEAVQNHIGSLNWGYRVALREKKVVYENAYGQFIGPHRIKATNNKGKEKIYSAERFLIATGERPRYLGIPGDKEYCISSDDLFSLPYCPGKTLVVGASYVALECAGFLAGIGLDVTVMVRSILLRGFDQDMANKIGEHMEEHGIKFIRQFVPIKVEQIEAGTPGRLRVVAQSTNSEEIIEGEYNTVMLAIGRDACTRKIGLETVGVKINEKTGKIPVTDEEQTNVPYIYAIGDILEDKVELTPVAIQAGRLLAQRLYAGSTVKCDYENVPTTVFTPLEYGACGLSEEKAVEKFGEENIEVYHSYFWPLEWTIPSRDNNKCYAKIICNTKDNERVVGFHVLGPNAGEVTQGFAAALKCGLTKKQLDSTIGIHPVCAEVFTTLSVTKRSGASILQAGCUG
Chain of UniProt Q14139 (Q14139 whole entry, looked up): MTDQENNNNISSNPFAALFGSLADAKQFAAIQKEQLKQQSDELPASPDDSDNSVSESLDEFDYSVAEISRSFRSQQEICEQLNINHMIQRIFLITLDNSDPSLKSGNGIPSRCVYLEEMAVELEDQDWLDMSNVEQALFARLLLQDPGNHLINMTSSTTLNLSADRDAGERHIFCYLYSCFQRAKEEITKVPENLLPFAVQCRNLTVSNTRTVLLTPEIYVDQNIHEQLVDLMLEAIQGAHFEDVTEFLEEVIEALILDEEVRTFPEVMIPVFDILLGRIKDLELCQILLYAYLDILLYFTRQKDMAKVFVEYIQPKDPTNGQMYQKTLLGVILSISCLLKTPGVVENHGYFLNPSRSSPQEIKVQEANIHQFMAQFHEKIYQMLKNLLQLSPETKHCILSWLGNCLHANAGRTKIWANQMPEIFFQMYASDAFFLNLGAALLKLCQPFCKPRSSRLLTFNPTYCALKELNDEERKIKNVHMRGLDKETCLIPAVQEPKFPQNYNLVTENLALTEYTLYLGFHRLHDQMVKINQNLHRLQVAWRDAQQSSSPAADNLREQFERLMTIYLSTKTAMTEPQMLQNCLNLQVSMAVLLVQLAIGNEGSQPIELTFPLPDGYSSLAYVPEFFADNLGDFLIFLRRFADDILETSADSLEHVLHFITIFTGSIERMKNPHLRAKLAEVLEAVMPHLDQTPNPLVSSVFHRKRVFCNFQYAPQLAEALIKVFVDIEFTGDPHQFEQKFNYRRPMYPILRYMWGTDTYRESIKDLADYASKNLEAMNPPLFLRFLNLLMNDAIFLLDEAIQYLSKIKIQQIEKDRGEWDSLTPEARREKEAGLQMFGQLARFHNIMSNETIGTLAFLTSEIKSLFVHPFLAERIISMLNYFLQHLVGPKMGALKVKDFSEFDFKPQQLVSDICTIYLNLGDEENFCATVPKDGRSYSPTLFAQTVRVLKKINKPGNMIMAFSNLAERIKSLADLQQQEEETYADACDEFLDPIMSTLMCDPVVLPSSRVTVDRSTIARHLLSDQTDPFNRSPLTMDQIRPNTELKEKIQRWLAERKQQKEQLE
Chain of UniProt Q96AX1 (Q96AX1 whole entry, looked up): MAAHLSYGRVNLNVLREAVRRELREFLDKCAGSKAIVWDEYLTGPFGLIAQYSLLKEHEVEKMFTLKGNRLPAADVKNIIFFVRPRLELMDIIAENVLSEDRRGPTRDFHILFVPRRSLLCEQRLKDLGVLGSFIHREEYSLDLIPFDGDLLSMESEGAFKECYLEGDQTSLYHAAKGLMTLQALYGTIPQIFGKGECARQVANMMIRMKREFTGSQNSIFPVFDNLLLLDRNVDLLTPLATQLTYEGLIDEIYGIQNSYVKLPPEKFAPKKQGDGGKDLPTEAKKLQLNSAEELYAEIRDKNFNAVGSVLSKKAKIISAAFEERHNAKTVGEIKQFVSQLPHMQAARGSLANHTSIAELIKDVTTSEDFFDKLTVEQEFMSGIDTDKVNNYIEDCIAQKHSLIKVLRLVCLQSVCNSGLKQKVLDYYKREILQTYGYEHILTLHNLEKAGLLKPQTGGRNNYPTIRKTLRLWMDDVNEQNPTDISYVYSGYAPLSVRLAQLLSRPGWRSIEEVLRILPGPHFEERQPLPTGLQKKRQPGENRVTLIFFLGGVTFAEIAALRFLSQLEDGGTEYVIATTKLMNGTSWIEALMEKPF
Chain of UniProt Q7Z7N9 (Q7Z7N9 whole entry, looked up): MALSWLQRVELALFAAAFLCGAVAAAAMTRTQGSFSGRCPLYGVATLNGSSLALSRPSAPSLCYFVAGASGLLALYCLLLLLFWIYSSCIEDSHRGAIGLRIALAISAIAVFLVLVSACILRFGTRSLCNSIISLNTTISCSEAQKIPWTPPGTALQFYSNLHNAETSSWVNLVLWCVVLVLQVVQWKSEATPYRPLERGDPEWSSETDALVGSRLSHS
Chain of UniProt P28908 (P28908 whole entry, looked up): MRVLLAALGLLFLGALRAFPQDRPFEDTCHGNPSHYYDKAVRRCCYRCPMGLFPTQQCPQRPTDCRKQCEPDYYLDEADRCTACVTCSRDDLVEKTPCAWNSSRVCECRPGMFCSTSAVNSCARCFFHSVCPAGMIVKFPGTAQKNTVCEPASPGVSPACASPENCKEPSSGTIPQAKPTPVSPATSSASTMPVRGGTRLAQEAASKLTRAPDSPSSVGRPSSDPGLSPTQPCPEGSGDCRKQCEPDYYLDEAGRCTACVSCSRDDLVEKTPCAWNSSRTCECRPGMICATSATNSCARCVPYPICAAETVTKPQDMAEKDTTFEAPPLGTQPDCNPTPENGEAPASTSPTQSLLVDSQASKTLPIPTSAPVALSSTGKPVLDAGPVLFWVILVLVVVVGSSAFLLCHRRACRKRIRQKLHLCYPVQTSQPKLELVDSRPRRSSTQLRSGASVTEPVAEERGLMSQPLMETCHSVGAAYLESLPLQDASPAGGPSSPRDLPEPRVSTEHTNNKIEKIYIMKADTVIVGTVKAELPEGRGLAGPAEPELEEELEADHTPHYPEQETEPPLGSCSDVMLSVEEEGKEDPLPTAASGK
Chain of UniProt Q9BQB6 (Q9BQB6 whole entry, looked up): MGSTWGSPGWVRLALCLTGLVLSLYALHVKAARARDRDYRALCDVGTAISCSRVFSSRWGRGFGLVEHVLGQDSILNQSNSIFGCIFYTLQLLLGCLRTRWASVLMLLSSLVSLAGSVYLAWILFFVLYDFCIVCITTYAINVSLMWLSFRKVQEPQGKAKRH
Chain of UniProt Q99757 (Q99757 whole entry, looked up): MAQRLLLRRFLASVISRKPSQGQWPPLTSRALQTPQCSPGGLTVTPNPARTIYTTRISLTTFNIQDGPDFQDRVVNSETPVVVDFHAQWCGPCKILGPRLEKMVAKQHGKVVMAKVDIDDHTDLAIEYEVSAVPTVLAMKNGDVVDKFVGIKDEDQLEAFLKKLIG
Chain of UniProt Q5BJH2 (Q5BJH2 whole entry, looked up): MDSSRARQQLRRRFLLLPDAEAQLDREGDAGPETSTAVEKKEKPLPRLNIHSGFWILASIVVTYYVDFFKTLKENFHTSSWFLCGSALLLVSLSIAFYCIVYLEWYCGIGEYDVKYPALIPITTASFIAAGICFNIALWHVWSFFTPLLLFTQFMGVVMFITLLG

log2 fold change, inactive:
UBE4A isoform 2 (UniProt Q14139) 0.021
UCHL5 (UniProt Q9Y5K5) 0.003
VPS33B (UniProt Q9H267) 0.111
VPS33A (UniProt Q96AX1) 0.04
VPS18 (UniProt Q9P253) 0.004
VKORC1 (UniProt Q9BQB6) -0.017
TNFRSF8 (UniProt P28908) 0.031
TXNRD1 (UniProt Q16881) -0.035
WDCP (UniProt Q9H6R7) -0.004
TSC2 (UniProt P49815) -0.036
TNPO3 (UniProt Q9Y5L0) 0.003
TMEM179B (UniProt Q7Z7N9) -0.021

Compound: CCN(CC)Cc1ccc2cc(COC(=O)Nc3ccc(C(=O)NO)cc3)ccc2c1 [givinostat]
Experiment: as above
Outline: as §1

log2 fold change, inactive:
UXT isoform 2 (UniProt Q9UBK9) 0.211
TMEM128 (UniProt Q5BJH2) 0.249
VWA3B isoform 6 (UniProt Q502W6) 0.011
TMEM164 (UniProt Q5U3C3) -0.038
TXN2 (UniProt Q99757) -0.046
WDR37 isoform 2 (UniProt Q9Y2I8) -0.018
UBA52 (UniProt P62987) -0.06
U2AF1L5 (UniProt P0DN76) 0.563
TRIM44 (UniProt Q96DX7) -0.026
USP15 (UniProt Q9Y4E8) 0.025
UTP3 (UniProt Q9NQZ2) 0.075
TTC33 (UniProt Q6PID6) -0.062
UFD1 isoform 1 (UniProt Q92890) 0.032
TXNL4B (UniProt Q9NX01) 0.014
TMEM189-UBE2V1 (UniProt I3L0A0) 0.024
WARS1 (UniProt G3V277) 0.141
UNC119B (UniProt A6NIH7) 0.12
TSEN2 (UniProt Q8NCE0) 0.012
UCHL5 isoform 3 (UniProt Q9Y5K5) 0.056
TMEM106B (UniProt Q9NUM4) 0.052
UBIAD1 (UniProt Q9Y5Z9) 0.043
UBE4A isoform 2 (UniProt Q14139) 0.073
UCHL5 (UniProt Q9Y5K5) 0.057
VPS33B (UniProt Q9H267) 0.029
VPS33A (UniProt Q96AX1) 0.058
VPS18 (UniProt Q9P253) 0.035
VKORC1 (UniProt Q9BQB6) -0.006
TNFRSF8 (UniProt P28908) -0.007
TXNRD1 (UniProt Q16881) 0.011
WDCP (UniProt Q9H6R7) 0.116
TSC2 (UniProt P49815) -0.043
TNPO3 (UniProt Q9Y5L0) 0.029
TMEM179B (UniProt Q7Z7N9) -0.118
